Reference: PubChem BioAssay (NCATS)
Records with an inconclusive call do not appear. Entries that show only a call come without a potency. A number with no mark means an inactive call. Active and inactive are the calls of the source. Calls come from the whole dose curve; as a rule, active = well fitted curve in the direction sought with a large enough effect; inconclusive = small, poorly fitted or top-dose-only effect, or another doubt; inactive = no such curve, though single readings can be large; an effect the other way counts as inactive or inconclusive.

Target: Metallo-beta-lactamase type 2 (Klebsiella pneumoniae) (UniProt C7C422)
Test: qHTS to identify inhibitors of the New Delhi Metallo-beta-lactamase (NDM): assay validation screen against the NCATS LOPAC Collection (AID 1794843);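 note: nitrocefin turnover by NDM-1 measured as 485 nm absorbance at plateau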
Conditions: NDM-1 enzyme, nitrocefin hydrolysis, absorbance 485 nm; series mostly up to 38.4 µM; activity change, negative = inhibition: at the top concentration
In short: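 Nitrocefin hydrolysis (50 uM substrate stock) by NDM-1, 2 nM final, was followed by 485 nm absorbance after compound preincubation; buffer was 50 mM HEPES pH 7.0, 1 uM ZnSO4, 0.01% Tween20.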

Chain of Metallo-beta-lactamase type 2 (Klebsiella pneumoniae) (C7C422 whole entry, looked up): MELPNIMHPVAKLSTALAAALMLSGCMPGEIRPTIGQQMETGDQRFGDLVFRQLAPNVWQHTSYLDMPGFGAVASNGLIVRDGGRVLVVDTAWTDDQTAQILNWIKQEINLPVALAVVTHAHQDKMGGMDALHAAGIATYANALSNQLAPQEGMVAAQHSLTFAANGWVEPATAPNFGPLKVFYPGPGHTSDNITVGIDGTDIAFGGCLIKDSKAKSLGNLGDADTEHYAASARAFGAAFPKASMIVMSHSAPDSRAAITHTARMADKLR

| SMILES | activity change, negative = inhibition |
| --- | --- |
| Cn1c(CCCC(=O)O)nc2cc(N(CCCl)CCCl)ccc21 | -7.79% |
| Cc1cccc(C)c1NC(=O)CN1CCCC1=O | -0.382% |
| O=c1[nH]c2ccccc2n1CCCN1CCC(n2c(=O)[nH]c3cc(Cl)ccc32)CC1 | -0.0495% |

Target: Glutathione peroxidase 1 (Homo sapiens) (UniProt P07203)
Test: Primary qHTS Assay for Inhibitors of Recombinant Selenoprotein Glutathione Peroxidase 1 (GPX1) (AID 1845191); note: nearly all actives have a fitted effect of over 65% in size
Conditions: recombinant GPX1, GR-coupled NADPH fluorescence, 15 min; series mostly up to 48.8 µM; activity, negative = inhibition: at the top concentration
In short: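 Recombinant GPX1 (10 nM final) was preincubated with compound for 30 min at room temperature, then reacted with 1 mM GSH, 0.5 mM CHP, 0.5 mM NADPH and 100 nM glutathione reductase; NADPH fluorescence (340/450 nm) was read at 0 and 15 min.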

Chain of Glutathione peroxidase 1 (Homo sapiens) (P07203 whole entry, looked up): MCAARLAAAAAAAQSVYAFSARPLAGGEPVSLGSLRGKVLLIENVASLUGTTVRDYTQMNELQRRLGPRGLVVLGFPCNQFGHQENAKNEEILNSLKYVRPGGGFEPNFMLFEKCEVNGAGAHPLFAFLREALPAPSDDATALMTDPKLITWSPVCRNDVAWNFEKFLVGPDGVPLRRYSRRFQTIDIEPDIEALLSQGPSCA

| SMILES | outcome | Potency | activity, negative = inhibition |
| --- | --- | --- | --- |
| FC(F)(F)c1cccc(C2=CCN(CCc3ccc4ccccc4c3)CC2)c1 | inactive |  |  |
| COc1ccc(Cc2nccc3cc(OC)c(OC)cc23)cc1OC |  | inactive |  |
| Clc1ccc(COC(Cn2ccnc2)c2ccc(Cl)cc2Cl)cc1 (configuration not stated) |  | inactive |  |
| Clc1ccc(CCC(Cn2ccnc2)Sc2c(Cl)cccc2Cl)cc1 (configuration not stated) |  | inactive |  |
| CCC(COC(=O)c1cc(OC)c(OC)c(OC)c1)(c1ccccc1)N(C)C (configuration not stated) |  |  | -16.4% |
| CC(C)(C)NCC(O)c1cc(Cl)c(N)c(Cl)c1 (configuration not stated) |  |  | -0.361% |
| Oc1ccccc1-c1ccccc1 |  |  | -12.5% |
| CCCC1CCCCN1 (configuration not stated) | inactive |  |  |
| C[C@]12CCC(=O)C(O)=C1CC[C@@H]1[C@@H]2CC[C@]2(C)C(=O)CC[C@@H]12 |  |  | 3.18% [at 98.3 µM] |
| Oc1ccc(Cl)cc1Cc1ccccc1 |  |  | -7.71% |
| N[C@@H]1C[C@H]1c1ccccc1 |  | inactive |  |
| Cn1c(CCCC(=O)O)nc2cc(N(CCCl)CCCl)ccc21 |  | inactive |  |
| O=[N+]([O-])c1cc([As](=O)(O)O)ccc1O |  |  | -18.5% |
| Oc1cc(Cl)ccc1Oc1ccc(Cl)cc1Cl |  |  | -27.4% |
| CC(=O)Nc1cc([As](=O)(O)O)ccc1O |  |  | 1.58% |
| C[C@]12CC[C@H]3[C@@H](CCC4=CC(=O)CC[C@@H]43)[C@@H]1CC[C@@H]2OC(=O)CCc1ccccc1 |  |  | -19.1% |
| C=CCN1CC[C@]23c4c5ccc(O)c4O[C@H]2C(=O)CC[C@@]3(O)[C@H]1C5 | inactive |  |  |
| CC(C)NCC(O)c1ccccc1Cl (configuration not stated) |  |  | -11.1% |
| c1ccc2c(c1)Nc1ccccc1S2 | inactive |  |  |
| Cc1cccc(C)c1NC(=O)CN1CCCC1=O |  | inactive |  |
| CCN(CC)C(=O)N[C@@H]1C=C2c3cccc4[nH]cc(c34)C[C@@H]2N(C)C1 | inactive |  |  |
| Oc1cccc2cccnc12 |  | inactive |  |
| CCC(C(N)=O)N1CCCC1=O (configuration not stated) |  |  | 4.76% |
| O=c1[nH]c2ccccc2n1CCCN1CCC(n2c(=O)[nH]c3cc(Cl)ccc32)CC1 |  | inactive |  |
| C=C1C[C@@H]2[C@H](CC[C@]3(C)C(=O)CC[C@@H]23)[C@@]2(C)C=CC(=O)C=C12 |  | inactive |  |
| OCCOc1ccccc1 |  |  | 3.54% [at 98.3 µM] |
| C=C1CC[C@@]2(O)[C@H]3Cc4ccc(O)c5c4[C@@]2(CCN3CC2CC2)[C@H]1O5 |  |  | -8.44% |
| CC(C)=CC1C(C(=O)OCc2cccc(Oc3ccccc3)c2)C1(C)C (configuration not stated) |  |  | -1.29% |

Target: Phospholipid hydroperoxide glutathione peroxidase GPX4 (Homo sapiens) (UniProt P36969)
Test: Primary qHTS Assay for Inhibitors of Recombinant Selenoprotein Glutathione Peroxidase 4 (GPX4) (AID 1845192); note: nearly all actives have a fitted effect of over 65% in size
Conditions: recombinant GPX4, GR-coupled NADPH fluorescence, 15 min; series mostly up to 50 µM; activity change, negative = inhibition: at the top concentration
In short: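 GR-coupled readout: 100 nM GR, 1 mM GSH, 0.5 mM NADPH; NADPH fluorescence (ex 340/em 450 nm) read at t=0 and after 15 min RT. GPX4 200 nM, preincubated 30 min with compound; substrate 0.5 mM CHP.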

Chain of Phospholipid hydroperoxide glutathione peroxidase GPX4 (Homo sapiens) (P36969 whole entry, looked up): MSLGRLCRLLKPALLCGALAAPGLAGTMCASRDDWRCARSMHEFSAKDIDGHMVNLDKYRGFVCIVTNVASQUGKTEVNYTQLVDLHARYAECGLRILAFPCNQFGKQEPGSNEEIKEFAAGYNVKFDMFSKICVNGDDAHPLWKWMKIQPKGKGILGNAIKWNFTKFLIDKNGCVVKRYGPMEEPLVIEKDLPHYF

| SMILES | outcome | Potency | activity change, negative = inhibition |
| --- | --- | --- | --- |
| FC(F)(F)c1cccc(C2=CCN(CCc3ccc4ccccc4c3)CC2)c1 | inactive |  |  |
| COc1ccc(Cc2nccc3cc(OC)c(OC)cc23)cc1OC |  | inactive |  |
| Clc1ccc(COC(Cn2ccnc2)c2ccc(Cl)cc2Cl)cc1 (configuration not stated) |  | inactive |  |
| Clc1ccc(CCC(Cn2ccnc2)Sc2c(Cl)cccc2Cl)cc1 (configuration not stated) |  | inactive |  |
| CCC(COC(=O)c1cc(OC)c(OC)c(OC)c1)(c1ccccc1)N(C)C (configuration not stated) |  |  | -9.13% |
| CC(C)(C)NCC(O)c1cc(Cl)c(N)c(Cl)c1 (configuration not stated) |  |  | 0.928% |
| Oc1ccccc1-c1ccccc1 | inactive |  |  |
| CCCC1CCCCN1 (configuration not stated) |  |  | 1.58% |
| C[C@]12CCC(=O)C(O)=C1CC[C@@H]1[C@@H]2CC[C@]2(C)C(=O)CC[C@@H]12 |  |  | -13.3% [at 100 µM] |
| Oc1ccc(Cl)cc1Cc1ccccc1 |  |  | -1.94% |
| N[C@@H]1C[C@H]1c1ccccc1 |  | inactive |  |
| Cn1c(CCCC(=O)O)nc2cc(N(CCCl)CCCl)ccc21 |  | inactive |  |
| O=[N+]([O-])c1cc([As](=O)(O)O)ccc1O |  |  | -7.21% |
| Oc1cc(Cl)ccc1Oc1ccc(Cl)cc1Cl |  |  | -19.3% |
| CC(=O)Nc1cc([As](=O)(O)O)ccc1O | inactive |  |  |
| C[C@]12CC[C@H]3[C@@H](CCC4=CC(=O)CC[C@@H]43)[C@@H]1CC[C@@H]2OC(=O)CCc1ccccc1 |  |  | -10.6% |
| C=CCN1CC[C@]23c4c5ccc(O)c4O[C@H]2C(=O)CC[C@@]3(O)[C@H]1C5 | inactive |  |  |
| CC(C)NCC(O)c1ccccc1Cl (configuration not stated) |  |  | -4.22% |
| c1ccc2c(c1)Nc1ccccc1S2 | inactive |  |  |
| Cc1cccc(C)c1NC(=O)CN1CCCC1=O |  | inactive |  |
| CCN(CC)C(=O)N[C@@H]1C=C2c3cccc4[nH]cc(c34)C[C@@H]2N(C)C1 |  |  | 3.6% |
| Oc1cccc2cccnc12 |  | inactive |  |
| CCC(C(N)=O)N1CCCC1=O (configuration not stated) | inactive |  |  |
| O=c1[nH]c2ccccc2n1CCCN1CCC(n2c(=O)[nH]c3cc(Cl)ccc32)CC1 |  | inactive |  |
| C=C1C[C@@H]2[C@H](CC[C@]3(C)C(=O)CC[C@@H]23)[C@@]2(C)C=CC(=O)C=C12 |  | inactive |  |
| OCCOc1ccccc1 |  |  | -2.48% [at 100 µM] |
| C=C1CC[C@@]2(O)[C@H]3Cc4ccc(O)c5c4[C@@]2(CCN3CC2CC2)[C@H]1O5 | inactive |  |  |
| CC(C)=CC1C(C(=O)OCc2cccc(Oc3ccccc3)c2)C1(C)C (configuration not stated) | inactive |  |  |

Tested on: not listed separately
Test: Quantitative High-Throughput drug screen in 47 multiple myeloma cell lines against the NCATS MIPE library collection: Karpas620_DSMZ cell viability assay (AID 1918959); note: nearly all actives have a fitted effect of over 30% in size; note: potency is the fitted concentration of half-maximal effect
Conditions: Karpas620 myeloma viability, CellTiter-Glo ATP luminescence, 48 h; series mostly up to 45.8 µM; viability (% of DMSO): at the top concentration
In short: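 CellTiter-Glo luminescence (ATP) after 48 h compound exposure, 37C/5% CO2; 500 cells/well; MIPE 4.0 approved/investigational drugs pinned in; DMSO = 100%, media only = 0% viability.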

| SMILES | viability (% of DMSO) | Potency |
| --- | --- | --- |
| Cn1c(CCCC(=O)O)nc2cc(N(CCCl)CCCl)ccc21 | 125% |  |
| Cc1cccc(C)c1NC(=O)CN1CCCC1=O | 106% |  |
| O=c1[nH]c2ccccc2n1CCCN1CCC(n2c(=O)[nH]c3cc(Cl)ccc32)CC1 |  | 20.9 µM (active) |
